Drawing on PubChem BioAssay AID743060 (The Scripps Research Institute Molecular Screening Center, 2013), this text covers inhibition for 35 molecules.

The nature of the assay: T. brucei methionyl-tRNA synthetase enzyme inhibition – biochemical, radioactivity, round 1, late-stage follow-up (AID 743060). Conditions: purified enzyme, radiolabel aminoacylation, scintillation, 2 h; at 1 µM; stronger effect = higher value.
With `O=C(NCCc1nc2ccccc2[nH]1)c1ccc(Cl)c([N+](=O)[O-])c1`, the inhibition amounted to 89.8%.

Turning to `O=C1[C@@H]2Cc3c([nH]c4ccccc34)C(c3cccc([N+](=O)[O-])c3)N2C(=O)CN1CCCO` (stereo not given in full), the inhibition was determined as 63.2%. Turning to `COc1ccc(OCC(O)CNC(=O)Nc2ccc(Cl)cc2)cc1` (stereo not given), the inhibition amounted to 28.9%. As to `CCc1ccc2[nH]c3nc(SCC(=O)NCc4cccc(OC)c4)nnc3c2c1`, the inhibition came out at 4.75%. Take `O=C1CC(NCCc2ccccc2)C(=O)N1c1ccc(Br)cc1` (stereo not given): the inhibition is -6.51%. Under `CN(Cc1cc(Cl)cc(Cl)c1)[C@H]1C[C@H]2c3[nH]c4ccccc4c3CCN2C(=O)[C@H]1CO` stands 95.1%; under `COc1ccc(CCN(C(=S)Nc2ccccc2)C2CC(=O)N(c3ccc(Cl)cc3)C2=O)cc1` (stereo not given), 92.7%; under `COc1ccc(CNC(=O)CSc2nnc3c(n2)[nH]c2ccc(F)cc23)cc1`, 47.5%.

As for `Cc1ccc(NC(=O)CN(C)C(=O)CCSc2ccc(F)cc2)cc1`, the inhibition was -1.05%. In the case of `COc1ccc(CCN(C(=O)c2cccc(F)c2)C2CC(=O)N(c3ccc(Br)cc3)C2=O)cc1` (stereo not given), the inhibition was -5.29%. Under `CCN(C(=O)Cn1cc(C(=O)C(=O)N2CCOCC2)c2ccccc21)c1ccccc1` stands -19.2%; under `O=C(NCCc1nc2ccccc2[nH]1)c1ccc(Cl)c(Cl)c1`, 74.6%; under `Clc1ccc(OCCSCc2nc3ccccc3[nH]2)cc1`, -2.58%. Under `COc1cccc(NC(=O)CSc2nnc3c(n2)[nH]c2ccc(C)cc23)c1` stands 97.7%. For `CCC(=O)c1cn(CC(=O)Nc2cccc(C(F)(F)F)c2)c2ccccc12` the value was -3.8%.

As to `O=C(Cn1cc(C(=O)C(=O)N2CCCC2)c2ccccc21)Nc1ccccc1`, the inhibition was -5.78%.

Consider `CNC(=S)N(CCc1ccccc1)C1CC(=O)N(c2ccc(Br)cc2)C1=O` (stereo not given), for which the inhibition was 96.6%. Take `CCN(CCc1nc2ccc(C)cc2[nH]1)C(=O)c1ccc2ncccc2c1`: the inhibition was -4.55%. Under `O=C1CC(N(CCc2ccccc2)C(=S)Nc2ccccc2)C(=O)N1c1ccc(Br)cc1` (stereo not given) stands 84.2%; under `CCN(CC)C(=O)C(=O)c1cn(CC(=O)N(CC)c2ccccc2)c2ccccc12`, -3.75%. Under `CN1CC(=O)N2C(c3cccc([N+](=O)[O-])c3)c3[nH]c4ccccc4c3C[C@H]2C1=O` (stereo not given in full) stands 57.7%; under `O=C(Cn1cc(C(=O)C(=O)N2CCOCC2)c2ccccc21)NCc1ccccc1`, -0.16%; under `CC(=O)c1cn(CC(=O)Nc2cccc(C(F)(F)F)c2)c2ccccc12`, 20.1%.

As for `O=C(Cn1cc(C(=O)C(=O)N2CCOCC2)c2ccccc21)NCC1CCCO1` (stereo not given), the inhibition was -3.8%. Under `CCN(CC)C(=O)C(=O)c1cn(CC(=O)N2CCCc3ccccc32)c2ccccc12` stands -9.56%.

Regarding `O=C(NCc1nc2ccccc2[nH]1)C1=C[C@@H](C2CC2)C[C@@H](OCc2ccc(CO)cc2)O1`, the inhibition was 52.8%. On to `C[C@H](O)[C@@H]1C(=O)N2CCc3c([nH]c4ccccc34)[C@@H]2C[C@@H]1N(C)Cc1ccc2c(c1)OCO2`, for which the inhibition is 1.98%. Turning to `O=C(NCCc1nc2ccccc2[nH]1)c1c(F)cccc1F`, the inhibition was 2.62%. As to `O=C(CC(=O)Nc1cccc(Cl)c1)NN=Cc1ccccc1`, the inhibition came out at 28.2%. Under `CC(=O)c1c[nH]c(C(=O)NCc2cccc(C(F)(F)F)c2)c1` stands 44.6%; under `COc1ccccc1-n1c(SCC(=O)Nc2ccc(Cl)cc2)nc(O)c(Cc2ccccc2)c1=O`, 2.04%.

`CCN(CC)C(=O)C(=O)c1cn(CC(=O)Nc2ccccc2OC)c2ccccc12`: the inhibition is -7.03%.

Turning to `CCCCn1c(CCNC(=O)c2ccc(F)cc2)nc2ccccc21`, the inhibition amounted to 4.87%.

Regarding `O=C(NCc1nc2ccccc2[nH]1)C1=C[C@H](c2ccccc2)C[C@H](OCc2ccc(CO)cc2)O1`, the inhibition turned out to be 7.32%.

Turning to `O=C(NCc1nc2ccccc2[nH]1)C1=C[C@H](c2csc3ccccc23)C[C@H](OCCCCO)O1`, the inhibition is 71.1%.

The term inhibition denotes the change of the read-out against control, counted positive when it falls.
